Records with an inconclusive call do not appear. Active and inactive are the calls of the source. Unless noted, the call rests on the fitted dose curve.

The results in this text go back to PubChem BioAssay (Tox21).

The nature of assay [1]: Nuclear factor erythroid 2-related factor 2/antioxidant responsive element (Nrf2/ARE) small molecule agonists: qHTS cell viability counter screen in human keratinocytes (AID 1919968; active means well fitted curve in the direction sought with a large enough effect in the repeat runs; an effect the other way counts as inactive or inconclusive; further: nearly all actives have a fitted effect of over 55% in size; further: potency means the concentration at half of the fitted maximal effect). The method in brief:
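Seed 1,500 KeratinoSens cells per well, then incubate 5 h at 37 C/5% CO2. Add compounds in DMSO and incubate 23 h. Add CellTiter-Fluor, wait 1 h and read fluorescence.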

Assay [2] is described as follows: Nuclear factor erythroid 2-related factor 2/antioxidant responsive element (Nrf2/ARE) small molecule agonists: luciferase reporter gene qHTS assay in human keratinocytes (AID 1919969). Further: nearly all actives have a fitted effect of over 35% in size. Further: potency means the concentration at half of the fitted maximal effect. Background: In a reporter assay the amount or activity of a reporter protein is the signal.
The target in assay [3] is Gonadotropin-releasing hormone receptor (Homo sapiens) (UniProt P30968). Kind of assay: Human gonadotropin-releasing hormone receptor (GnRHR) small molecule agonists, calcium flux assay in GnRHR-HEK293 cells (AID 1920063). Further: nearly all actives have a fitted effect of over 35% in size. In a few lines: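 Cells: HEK293 stably expressing human GnRHR. Steps: overnight (18 h) culture, 1 h calcium dye loading at 37 C, compound addition, kinetic fluorescence read at 480/540 nm. Each compound tested at 15 concentrations in triplicate.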
(Calcium assays in cells follow changes in intracellular calcium, usually with a dye or a luminescent sensor.)

For assay [4], the target named is KiSS-1 receptor (Homo sapiens) (UniProt Q969F8). Kind of assay: Human kisspeptin (KISS1R) small molecule agonists, calcium flux assay in KISS1R-HEK293 cells (AID 1920064; active means well fitted curve in the direction sought with a large enough effect in the repeat runs; an effect the other way counts as inactive or inconclusive). The method in brief:
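Cells plated and incubated 18 h; dye added, 1 h at 37 C; compounds in DMSO pinned in; signal read at 480/540 nm every second for 3 min. Each compound tested at 15 concentrations in triplicate.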

Assay [5] in a line: G protein-coupled receptor (GPCR) small molecule agonists, calcium flux assay: HEK293 wild type cell line counter screen (AID 1920065). In a few lines: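 Counter-screen of the Tox21 10K library for non-specific calcium release: dye-loaded cells received compounds in DMSO and were monitored by kinetic fluorescence (480/540 nm, 3 min). Fifteen concentrations, run in triplicate.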

Assay [6] in a line: p53 small molecule agonists, cell-based qHTS assay with human liver microsomes (AID 1963577). In a few lines: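 In this qHTS, p53 response-element beta-lactamase cells receive test compound together with a microsome/NADPH activating system (0.5 mg/mL final each) and are incubated 16 h at 37 C before LiveBLAzer fluorescence detection.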
On the technique in general: Quantitative high-throughput screening tests each substance at several concentrations.

Assay [7] can be described thus: p53 small molecule agonists, cell-based qHTS assay with rat liver microsomes (AID 1963578). The method in brief: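 Agonist mode in p53RE-bla reporter cells, with compounds co-incubated 16 h at 37 C alongside 0.5 mg/mL rat liver microsomes and 0.5 mg/mL NADPH (final), followed by a 2 h LiveBLAzer detection step.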
Assay [8] in a line: p53 small molecule agonists, cell-based qHTS assay with human liver microsomes: qHTS cell viability counter screen (AID 1963579). Further: nearly all actives have a fitted effect of over 45% in size. Further: potency means the concentration at half of the fitted maximal effect. The method in brief:
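Metabolically activated exposure: compounds, human liver microsomes and NADPH (0.5 mg/mL final apiece) were added to p53RE-bla cells seeded 5 h earlier, left 16 h at 37 C, and then assessed for viability by CellTiter-Glo luminescence.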

Assay [9] in a line: p53 small molecule agonists, cell-based qHTS assay with rat liver microsomes: qHTS cell viability counter screen (AID 1963580). Further: nearly all actives have a fitted effect of over 45% in size. Further: potency means the concentration at half of the fitted maximal effect. The method in brief:
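Viability is assessed in parallel with the p53 reporter read: HCT-116 p53RE-bla cells receive compounds plus rat microsomes and NADPH (0.5 mg/mL final apiece), incubate 16 h at 37 C, and then CellTiter-Glo luminescence is recorded.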

The nature of assay [10]: p53 small molecule agonists, cell-based qHTS assay: qHTS cell viability counter screen (AID 1963581). Further: nearly all actives have a fitted effect of over 45% in size. In a few lines:
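Cells: HCT-116 with p53 response element-driven beta-lactamase. Treatment: 16 h, 37 C, compounds in DMSO. Read: CellTiter-Glo luminescence after 30 min RT.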

Assay [11] in a line: p53 small molecule agonists, cell-based qHTS assay (AID 1963582; active means well fitted activation curve with a large enough effect in the signal ratio in the repeat runs, not every such curve was filed as active; the % refers to the signal ratio). In a few lines: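 Quantitative HTS in p53RE-bla cells: after a 5 h settling period, compounds delivered in DMSO were left on cells for 16 h at 37 C, and reporter induction was measured as fluorescence following 2 h substrate loading.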
The nature of assay [12]: cAMP Responsive Elements (CRE) small molecule agonists, cell-based qHTS assay (AID 1963590). In a few lines: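 Agonist mode qHTS in CRE-bla HEK 293T cells: compounds dosed from DMSO for 3 h at 37 C/5% CO2, followed by LiveBLAzer B/G FRET substrate for 2 h at room temperature.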
The nature of assay [13]: cAMP Responsive Elements (CRE) small molecule antagonists, cell-based qHTS assay (AID 1963591; active means well fitted inhibition curve with a large enough effect in the signal ratio in the repeat runs, not every such curve was filed as active; the % refers to the signal ratio). The method in brief:
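Antagonist mode: test compounds are co-incubated with the adenylyl cyclase activator NKH477 (0.25 uM final) on CRE-bla HEK293T cells for 3 h at 37 °C, followed by LiveBLAzer substrate loading.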

The target in assay [14] is D(2) dopamine receptor (Homo sapiens) (UniProt P14416). Briefly: Dopamine D2 receptor (DRD2) small molecule agonists, cell-based qHTS assay (AID 1963594). Further: nearly all actives have a fitted effect of over 35% in size. In a few lines: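 HEK293 cells stably expressing human DRD2, pre-treated with PDE inhibitor Ro20-1724 (0.1 mM final) and compound 10 min at room temperature, then stimulated with NKH477 (200nM […]) for 30 min. cAMP read by HTRF (665/620 nm).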

The target is the same in assay [15]. Briefly: Dopamine D2 receptor (DRD2) small molecule antagonists, cell-based qHTS assay (AID 1963595; active means well fitted inhibition curve with a large enough effect in the signal ratio in the repeat runs, with a control signal flat; the % refers to the signal ratio). In a few lines: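 DRD2-HEK293; 0.1 mM Ro20-1724; cpd 10 min RT; NKH477 200 nM + quinpirole 12 nM, 30 min RT; HTRF cAMP (cAMP-d2/anti-cAMP cryptate), 665/620 nm ratio after 1 h.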
Assay [16] has as its target Beta-2 adrenergic receptor (Homo sapiens) (UniProt P07550). Kind of assay: Adrenergic beta2 receptor (ADRB2) small molecule antagonists, cell-based qHTS assay (AID 1963592). Further: series mostly up to about 92 µM; nearly all actives have a fitted effect of over 50% in size. In a few lines:
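Cells (CHO, stable ADRB2 overexpression) incubated 18-20hr at 37C; compounds added from DMSO; agonist mix (1nM isoproterenol, 100uM IBMX, 25uM Ro-20-1724) added; 0.5hr RT; d2-cAMP and anti-cAMP-cryptate added; 1hr RT; 665/615 nm read.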

The target is the same in assay [17]. Briefly: Adrenergic beta2 receptor (ADRB2) small molecule agonists, cell-based qHTS assay (AID 1963593).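 Further: CHO cells stably overexpressing human ADRB2.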 In a few lines:
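CHO cells stably over-expressing ADRB2 were plated overnight at 37C, then dosed with compounds plus a stimulation mix containing 100uM IBMX and 25uM Ro-20-1724 for 0.5hr at room temperature. cAMP was measured by HTRF competition, 1hr.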

Assay [18] deals with 5-hydroxytryptamine receptor 2A (Homo sapiens) (UniProt P28223). Kind of assay: 5-hydroxytryptamine receptor 2A (HTR2A) small molecule agonists, cell-based qHTS assay (AID 1963587). Further: nearly all actives have a fitted effect of over 30% in size. The method in brief: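 CHO cells stably expressing human HTR2A, plated 18 h, loaded with calcium dye 1 h at 37 C. Agonist mode: compounds added and intracellular calcium fluorescence recorded kinetically for 2 min at 1 sec intervals.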

The target of assay [19] is Muscarinic acetylcholine receptor M1 (Homo sapiens) (UniProt P11229). Briefly: Cholinergic receptor muscarinic 1 (CHRM1) small molecule antagonists, cell-based qHTS assay (AID 1963588). Further: potency means the concentration at half of the fitted maximal effect; nearly all actives have a fitted effect of over 40% in size. In a few lines:
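CHRM1-CHO calcium-flux assay, antagonist mode. Cells were seeded 18 h, dye-loaded 1 h at 37 C and given compound for 5 min at RT, then acetylcholine was added at 50nM. FDSS fluorescence was read 3 min; 15 concentrations, three runs.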

For assay [20] the target is unchanged. Briefly: Cholinergic receptor muscarinic 1 (CHRM1) small molecule agonists, cell-based qHTS assay (AID 1963589). Further: nearly all actives have a fitted effect of over 35% in size. In a few lines: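 Agonist-mode qHTS in CHO cells stably carrying human muscarinic M1. Intracellular calcium is tracked by fluorescence every second after compound transfer; each compound runs at 15 concentrations in three independent runs.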

Chain of D(2) dopamine receptor (Homo sapiens) (P14416 whole entry, looked up): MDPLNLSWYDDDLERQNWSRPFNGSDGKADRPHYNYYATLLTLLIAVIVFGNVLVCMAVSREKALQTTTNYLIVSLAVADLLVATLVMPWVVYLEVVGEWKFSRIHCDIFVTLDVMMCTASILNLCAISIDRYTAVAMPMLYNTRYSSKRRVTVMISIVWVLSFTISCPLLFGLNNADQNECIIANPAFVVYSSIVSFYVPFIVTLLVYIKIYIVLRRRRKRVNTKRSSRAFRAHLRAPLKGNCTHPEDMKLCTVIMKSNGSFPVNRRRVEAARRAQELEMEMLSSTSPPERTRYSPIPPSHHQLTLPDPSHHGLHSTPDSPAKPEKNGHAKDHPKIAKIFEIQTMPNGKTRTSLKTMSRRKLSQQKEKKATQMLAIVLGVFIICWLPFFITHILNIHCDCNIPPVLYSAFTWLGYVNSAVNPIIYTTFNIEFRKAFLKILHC
Chain of Beta-2 adrenergic receptor (Homo sapiens) (P07550 whole entry, looked up): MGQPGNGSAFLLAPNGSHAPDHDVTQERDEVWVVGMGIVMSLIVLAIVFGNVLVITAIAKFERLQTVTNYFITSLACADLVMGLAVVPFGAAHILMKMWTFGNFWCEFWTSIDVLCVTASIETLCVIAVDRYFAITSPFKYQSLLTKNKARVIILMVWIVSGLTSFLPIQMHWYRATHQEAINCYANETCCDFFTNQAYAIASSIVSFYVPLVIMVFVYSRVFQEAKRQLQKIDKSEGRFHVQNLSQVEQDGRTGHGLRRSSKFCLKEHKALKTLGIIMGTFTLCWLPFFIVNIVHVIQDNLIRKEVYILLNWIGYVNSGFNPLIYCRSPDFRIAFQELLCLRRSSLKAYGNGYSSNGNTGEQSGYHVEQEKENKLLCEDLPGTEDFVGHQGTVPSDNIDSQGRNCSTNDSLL
Chain of Gonadotropin-releasing hormone receptor (Homo sapiens) (P30968 whole entry, looked up): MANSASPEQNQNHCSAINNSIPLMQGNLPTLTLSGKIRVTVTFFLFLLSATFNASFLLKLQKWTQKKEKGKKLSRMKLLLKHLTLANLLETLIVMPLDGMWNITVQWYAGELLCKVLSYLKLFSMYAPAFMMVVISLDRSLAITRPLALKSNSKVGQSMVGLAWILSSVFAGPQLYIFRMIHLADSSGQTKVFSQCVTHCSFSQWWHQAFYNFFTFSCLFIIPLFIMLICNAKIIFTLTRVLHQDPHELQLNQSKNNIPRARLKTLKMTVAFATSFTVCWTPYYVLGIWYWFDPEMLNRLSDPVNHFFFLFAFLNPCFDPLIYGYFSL
Chain of KiSS-1 receptor (Homo sapiens) (Q969F8 whole entry, looked up): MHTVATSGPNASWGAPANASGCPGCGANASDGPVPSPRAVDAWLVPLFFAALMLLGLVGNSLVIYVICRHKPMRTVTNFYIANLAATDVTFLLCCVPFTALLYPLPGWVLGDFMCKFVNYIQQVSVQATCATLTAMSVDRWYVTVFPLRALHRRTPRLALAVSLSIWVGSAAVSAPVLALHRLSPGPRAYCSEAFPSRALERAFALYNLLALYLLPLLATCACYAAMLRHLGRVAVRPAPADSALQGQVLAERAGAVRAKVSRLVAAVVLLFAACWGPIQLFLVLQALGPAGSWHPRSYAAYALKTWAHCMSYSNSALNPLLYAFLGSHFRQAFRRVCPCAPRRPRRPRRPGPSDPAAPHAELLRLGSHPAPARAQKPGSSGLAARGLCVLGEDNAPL
Chain of Muscarinic acetylcholine receptor M1 (Homo sapiens) (P11229 whole entry, looked up): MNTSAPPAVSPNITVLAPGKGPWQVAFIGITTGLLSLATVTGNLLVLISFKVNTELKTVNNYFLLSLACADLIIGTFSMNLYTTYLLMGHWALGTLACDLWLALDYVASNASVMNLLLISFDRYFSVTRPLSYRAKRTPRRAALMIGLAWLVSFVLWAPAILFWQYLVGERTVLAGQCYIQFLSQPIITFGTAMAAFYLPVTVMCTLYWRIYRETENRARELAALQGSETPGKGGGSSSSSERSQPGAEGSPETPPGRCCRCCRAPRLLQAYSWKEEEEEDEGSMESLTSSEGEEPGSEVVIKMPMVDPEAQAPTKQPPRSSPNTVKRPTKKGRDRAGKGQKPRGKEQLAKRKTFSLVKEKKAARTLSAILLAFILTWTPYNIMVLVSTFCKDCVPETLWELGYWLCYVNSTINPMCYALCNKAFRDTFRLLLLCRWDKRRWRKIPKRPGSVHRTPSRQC
Chain of 5-hydroxytryptamine receptor 2A (Homo sapiens) (P28223 whole entry, looked up): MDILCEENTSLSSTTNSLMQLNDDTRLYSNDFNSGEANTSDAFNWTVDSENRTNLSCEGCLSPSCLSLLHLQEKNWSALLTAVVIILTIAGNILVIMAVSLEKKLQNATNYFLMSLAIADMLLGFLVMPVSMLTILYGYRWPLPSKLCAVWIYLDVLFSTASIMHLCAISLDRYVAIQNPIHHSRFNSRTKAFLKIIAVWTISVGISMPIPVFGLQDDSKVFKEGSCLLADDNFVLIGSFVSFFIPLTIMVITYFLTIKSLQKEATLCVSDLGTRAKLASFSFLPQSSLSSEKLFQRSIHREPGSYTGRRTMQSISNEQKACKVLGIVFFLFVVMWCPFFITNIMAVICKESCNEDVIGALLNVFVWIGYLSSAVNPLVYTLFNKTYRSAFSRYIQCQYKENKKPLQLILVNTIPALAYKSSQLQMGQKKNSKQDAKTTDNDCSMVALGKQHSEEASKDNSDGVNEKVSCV

In the case of `CC(C)NCC(O)c1ccc(NS(C)(=O)=O)cc1` (stereo unspecified), the Potency result in assay [1], in [2], in assay [3], in [6], in assay [7] and in assay [8] was “inactive” in each case. Moreover, the Potency result in [9], in assay [10], in assay [11], in [12], in assay [13] and in assay [14] was “inactive” each time. Also, in [15], the Potency result was “inactive”. Also, the outcome in [4] and in assay [5] was inactive.

Consider `Cc1ccc(C(=O)c2ccc(CC(=O)O)n2C)cc1`, for which the Potency entry in [1], in [2], in assay [3], in [6], in assay [7] and in assay [8] was “inactive” in each case. For the same compound, the Potency entry in assay [9], in assay [10], in assay [11], in assay [13], in assay [16] and in assay [17] was “inactive” each time. Moreover, the Potency entry in assay [14] and in [15] was “inactive” in each case. The outcome in [4] and in assay [5] was inactive.

Take `CC(=O)[C@@]1(O)CC[C@H]2[C@@H]3C[C@H](C)C4=CC(=O)CC[C@]4(C)[C@H]3CC[C@@]21C`: the Potency result in assay [1], in assay [2], in [3], in assay [6], in assay [7] and in [8] was “inactive” in each case. Moreover, the Potency result in assay [9], in assay [10], in [11], in assay [16], in [14] and in [15] was “inactive” in each case. Besides, the outcome in assay [4] and in assay [5] was inactive.

Regarding `C[C@H]1C[C@H]2[C@@H]3CCC4=CC(=O)C=C[C@]4(C)[C@@]3(F)[C@@H](O)C[C@]2(C)[C@@]1(O)C(=O)COP(=O)(O)O`, the Potency entry in [1], in assay [2], in assay [3], in assay [6], in assay [7] and in assay [8] was “inactive” in each case. The Potency entry in assay [9], in assay [10], in assay [11], in [13], in assay [16] and in assay [17] was “inactive” each time. Also, the Potency result in assay [14] and in [15] was “inactive” each time. In addition, the outcome in assay [4] and in [5] was inactive.

Consider `CN1CCN(CCCN2c3ccccc3Sc3ccc(Cl)cc32)CC1`, for which the Potency entry in [1], in [2], in [3], in assay [6], in assay [7] and in assay [8] was “inactive” each time. Further, the Potency result in [9], in [10], in assay [11], in assay [17] and in [14] was “inactive” in each case. In addition, the outcome in assay [4] and in [5] was inactive.

On to `CC(C)(Sc1cc(C(C)(C)C)c(O)c(C(C)(C)C)c1)Sc1cc(C(C)(C)C)c(O)c(C(C)(C)C)c1`, for which the Potency entry in [1], in assay [2], in assay [3], in [6], in assay [7] and in assay [8] was “inactive” throughout. Further, the Potency result in assay [9], in [10], in assay [11], in assay [12], in assay [16] and in assay [14] was “inactive” throughout. Besides, in assay [15], the Potency result was “inactive”. Besides, the outcome in assay [4] and in [5] was inactive.

Take `CCCOc1ccccc1-c1nc2n[nH]nc2c(=O)[nH]1`: the Potency result in assay [1], in assay [2], in [3], in assay [6], in [7] and in assay [8] was “inactive” in each case. Also, the Potency result in assay [9], in [10], in assay [11], in assay [16] and in assay [15] was “inactive” each time. Further, the outcome in assay [4] and in assay [5] was inactive.

For the compound `CCOC(=O)OC(C)OC1=C(C(=O)Nc2ccccn2)N(C)S(=O)(=O)c2ccccc21` (stereo unspecified), the Potency result in assay [1], in assay [2], in assay [3], in [6], in assay [7] and in [8] was “inactive” each time. Besides, the Potency entry in assay [9], in assay [10], in assay [11], in assay [12], in assay [13] and in [17] was “inactive” in each case. Besides, the Potency result in [14] and in assay [15] was “inactive” throughout. In addition, the outcome in assay [4] and in [5] was inactive.

For `CN(C[C@@H](CC[N+]12CCC(C3CCCCC3)(CC1)CC2)c1ccc(Cl)c(Cl)c1)C(=O)c1cc(C(F)(F)F)cc(C(F)(F)F)c1`, the Potency in assay [1] is 61.1 µM (active); in assay [2] it was 24.3 µM (active); in assay [8] it was 36.3 µM (active); in assay [9] it was 40.8 µM (active); in assay [19] it was 0.0942 µM (active). The Potency result in [3], in assay [6], in [7], in [10], in [18] and in [20] was “inactive” each time. Further, the outcome in [4] and in assay [5] was inactive.
